Data on 13 compounds can be found in PubChem BioAssay (NCI).

Molecules are shown by their SMILES. This is part of a sample that, as a whole, favours compounds with a hit. Of some 83,000 tested, about 20% had one in any assay.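 Growth was measured after 48 h exposure to one concentration of compound in 96-well plates. Values under 10 count as active.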 A number with no mark means an inactive call. Activity calls are given as the source filed them.

Some test systems named below: T-47D breast; BT-549 breast; MDA-MB-435 melanoma; SW-620 colon; MCF7 breast; HCT-116 colon; HCC-2998 colon; KM12 colon.
Holding throughout (assay): NCI-60 one-dose screen, 48 h (100 = growth as untreated, 0 = no growth, -100 = all killed)
Common to all, as to conditions: 10 µM unless noted

With `CCN(CC)c1ccc2[nH]c3c(C(N)=O)cc(=O)c(=O)c=3oc2c1`, the growth in the experiment on T-47D breast is -0.924% (active); in the experiment with BT-549 breast it was 38.9%; in the experiment on MDA-MB-435 melanoma, -4.76% (active); with SW-620 colon, 9.8% (active); with MCF7 breast, -31.5% (active); with HCT-116 colon it was -10.9% (active). The growth with HCC-2998 colon is -5.4% (active); with KM12 colon it was 9.09% (active).
Take `N/C(=N\C(N)=N\c1nc2ccccc2s1)c1cccc(Br)c1`: the growth with T-47D breast is 52.1%; in the experiment on BT-549 breast, 79.1%; in the experiment with MDA-MB-435 melanoma, 93.8%; in the experiment with SW-620 colon, 102%; in the experiment with MCF7 breast, 77.4%; with HCT-116 colon it was 61.2%. Also, the growth in the experiment with HCC-2998 colon was 108%; with KM12 colon it was 66.5%.
As for `Nc1nc(Nc2cc(Cl)cc(Cl)c2)nn1S(=O)(=O)c1ccc2ccccc2c1`, the growth was 46% with T-47D breast; 90.7% with BT-549 breast; 77.5% in the experiment on MDA-MB-435 melanoma; 67.6% in the experiment on SW-620 colon; 32.8% with MCF7 breast; 33.5% in the experiment with HCT-116 colon. Further, the growth in the experiment on HCC-2998 colon was 68.3%; in the experiment on KM12 colon, 21.9%.
`COc1cccc(-c2nc3sccn3c2-c2ccnc(NCCCNS(=O)(=O)c3ccc(C(F)(F)F)cc3)c2)c1`: the growth with T-47D breast is 23.7%; in the experiment with BT-549 breast it was 54.6%; in the experiment on MDA-MB-435 melanoma, 36.8%; in the experiment on SW-620 colon, 68.5%; with MCF7 breast, 31.1%; in the experiment with HCT-116 colon it was 41.9%. Also, the growth with HCC-2998 colon was 72.2%; in the experiment on KM12 colon it was 57.2%.
Consider `COc1ccc(-c2nc(SCCC(C)C)nc(Nc3ccc(F)c(Cl)c3)c2C#N)cc1`, for which the growth in the experiment with T-47D breast is 72.4%; in the experiment on BT-549 breast it was 97.1%; in the experiment with MDA-MB-435 melanoma, 79.1%; in the experiment on SW-620 colon, 54.8%; in the experiment with MCF7 breast it was 69.1%; in the experiment with HCT-116 colon, 68.3%. The growth with HCC-2998 colon and in the experiment on KM12 colon was 102% in each case.
`CCOC(=O)c1c(/N=C2\SC(=O)/C(=C\C(=O)OC)N2NC)sc2c1CCN(C(=O)OCC)C2`: the growth is 93.4% in the experiment on T-47D breast; 91.7% in the experiment with BT-549 breast; 101% in the experiment on MDA-MB-435 melanoma; 105% in the experiment with SW-620 colon; 98.7% in the experiment with MCF7 breast; 95% in the experiment on HCT-116 colon. For the same compound, the growth was 92.5% with HCC-2998 colon and 99.1% with KM12 colon.
Consider `Cc1ccc(-c2cc3nc(C(Cl)Cl)nc(-c4ccccc4C)n3n2)cc1`, for which the growth is 49.7% with T-47D breast; 88.7% with BT-549 breast; -2.12% (active) with MDA-MB-435 melanoma; 46.1% with SW-620 colon; 70.3% in the experiment on MCF7 breast; 49.6% in the experiment with HCT-116 colon. Also, the growth with HCC-2998 colon is 81.8%; in the experiment with KM12 colon it was 26.1%.
Take `CC(C)(C)Nc1c(-c2cccs2)nc2ncccn12`: the growth is 93.1% with T-47D breast; 105% with BT-549 breast; 107% in the experiment with MDA-MB-435 melanoma; 103% in the experiment with SW-620 colon; 93.8% in the experiment on MCF7 breast; 98.6% in the experiment on HCT-116 colon. Further, the growth is 100% with HCC-2998 colon and 97.5% in the experiment on KM12 colon.
Regarding `Cn1ccc(Nc2nccc(Oc3ccc(C(=O)Nc4cccc(F)c4)c(Cl)c3)n2)c1`, the growth with T-47D breast is 38.8%; in the experiment with BT-549 breast, 80.5%; with MDA-MB-435 melanoma, 81.3%; in the experiment on SW-620 colon it was 85.4%; in the experiment on MCF7 breast, 85.9%; in the experiment on HCT-116 colon, 86.8%. The values for the growth with HCC-2998 colon and in the experiment on KM12 colon were 81.9% and 102%, respectively.
`O=C1/C(=C/c2ccccc2)CN(C(=O)CCN2CCC(=NO)CC2)C/C1=C\c1ccccc1`: the growth is -2.11% (active) in the experiment on T-47D breast; 2.46% (active) in the experiment on BT-549 breast; -58.1% (active) with MDA-MB-435 melanoma; -52% (active) in the experiment with SW-620 colon; -21.5% (active) in the experiment with MCF7 breast; -68.7% (active) in the experiment with HCT-116 colon. The growth in the experiment with HCC-2998 colon was -65.5% (active); in the experiment with KM12 colon, -63.1% (active).
For the compound `OB(O)c1cccc(-c2nc3ccc4[nH]ncc4c3c3c2CCCC3)c1F`, the growth was 54.1% in the experiment on T-47D breast; 30.2% with BT-549 breast; 44.4% in the experiment on MDA-MB-435 melanoma; 35.1% in the experiment with SW-620 colon; 62.5% with MCF7 breast; 20.9% in the experiment on HCT-116 colon. Moreover, the growth with HCC-2998 colon is 71.4%; in the experiment on KM12 colon, 28.7%.
With `O=C([O][Sn]([O]C(=O)c1ccccn1)([c]1ccccc1)[c]1ccccc1)c1ccccn1`, the growth with T-47D breast was -14.9% (active); in the experiment with BT-549 breast, 98.5%; in the experiment with MDA-MB-435 melanoma, 80.6%; in the experiment with SW-620 colon, 0.566% (active); with MCF7 breast it was 31.8%; with HCT-116 colon, 30.7%. Also, the growth with HCC-2998 colon was 88.3%; with KM12 colon, 97.4%.
On to `O=C(Nc1cccc(-n2cc(-c3ccncc3)c(-c3ccc(Cl)c(O)c3)n2)c1)Nc1cccc(C(F)(F)F)c1`, for which the growth with T-47D breast was 18.5%; in the experiment with BT-549 breast it was 36%; in the experiment on MDA-MB-435 melanoma it was 15.6%; in the experiment on SW-620 colon, 28.5%; in the experiment with MCF7 breast, 10.3%; in the experiment on HCT-116 colon it was 9.75% (active). Moreover, the growth with HCC-2998 colon is 40.1%; in the experiment on KM12 colon, 2.46% (active).
